# Reference: ChEMBL document CHEMBL3988442, “University of Dundee, Small-Polar-MMV Screening Library” (2021)
# Hit rate of the full screen: of about 69,000 compounds, about 420 (0.61%) showed an effect of 50% or more. The list comes from a sample in which strong results are over-represented; it also holds similar structures and randomly drawn compounds.
# Target: T1, Histidine--tRNA ligase (Leishmania infantum) (UniProt A4I591)
# T1 sequence (whole entry): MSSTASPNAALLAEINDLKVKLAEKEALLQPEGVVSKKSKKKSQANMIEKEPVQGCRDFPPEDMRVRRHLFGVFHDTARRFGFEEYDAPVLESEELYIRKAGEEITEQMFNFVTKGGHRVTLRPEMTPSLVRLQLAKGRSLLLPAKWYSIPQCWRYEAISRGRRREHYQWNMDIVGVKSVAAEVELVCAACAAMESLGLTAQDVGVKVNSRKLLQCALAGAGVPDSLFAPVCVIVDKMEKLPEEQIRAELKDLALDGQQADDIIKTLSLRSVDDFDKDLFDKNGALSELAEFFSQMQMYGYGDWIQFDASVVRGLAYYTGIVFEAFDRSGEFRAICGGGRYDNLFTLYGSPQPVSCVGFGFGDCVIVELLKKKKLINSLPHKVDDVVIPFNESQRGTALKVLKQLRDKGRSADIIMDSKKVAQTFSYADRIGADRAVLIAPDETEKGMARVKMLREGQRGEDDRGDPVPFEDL
# Experiment: Leishmania infantum Histidine tRNA synthetase (LdHisRS)
# Assay type: functional
# Parameters: scale not given: in the data most compounds retested in dose-response had high values
# Conditions: 30 µM
row,Compound,Percent Effect [%]
1,CCCn1nc2c(cc1=O)CN(Cc1ncc(C(C)(C)C)o1)CC2,45.5
2,CCC(=O)Nc1cc(Br)cn(C)c1=O,103
3,COc1ccc(F)c(CN2CC(=O)N(c3ccccc3C)CC2C)c1 (stereo unspecified),31.3
4,CCn1ncnc1C1CC(=O)NCc2nc(N3CCOCC3)sc21 (stereo unspecified),25.3
5,O=c1c(C(F)(F)F)cccn1Cc1nnc(-c2cccnc2)o1,11.5
6,COc1cc(N2C[C@H]3CN(C(=O)c4cnccn4)C[C@H]3C2)ncn1,5.26
7,NC(=O)c1cnc2n1CCN(C(=O)c1ccc(Cn3cccc3)cc1)C2,63.2
8,O=C1CC[C@]2(CC[C@@H](NC3CCOCC3)CC2)N1Cc1ccccc1,7.77
9,COc1cc(C#N)ccc1OC12CCCN(CC1)C2 (stereo unspecified),23.1
10,Cn1cc(C(=O)N2CCN(Cc3cscn3)CC2)ccc1=O,15.3
11,CN(C)C(=O)CN1CC[C@H]2CN(C3CCOCC3)C[C@@H]2C1=O,11.7
12,CC(C)CN1C[C@@H]2OCC(=O)N(c3ccccc3)[C@@H]2C1,21.6
13,Cc1nnc(NCC2(c3ccccc3)CC2)c(C#N)c1C,9.62
14,CCOCCN1CCN(Cc2nnc(-c3ccco3)o2)CC1,8.51
15,CCS(=O)(=O)N1CC[C@@H]2[C@@H](CCC(=O)N2CCc2ccccc2)C1,9.38
16,c1coc(CN2CCO[C@H]3[C@@H](OCC4CC4)CC[C@@H]32)c1,9.62

row,Compound,Percent Effect [%]
1,Cc1cnc(N2CCN(C)CC2)nc1-c1ccnn1C,7.84
2,CN(c1cccnn1)[C@@H]1CC[C@@H]2CN(Cc3cccc(C(=O)O)c3)C[C@@H]21,5.63
3,CN(C)C(=O)N1C[C@@H]2CC[C@H](C1)N(S(=O)(=O)c1cccnc1)C2,12.1
4,Nc1nnc(SCC(=O)c2cc3c(cc2Cl)NC(=O)C3)s1,50
5,Cc1cc(-c2nn(C)c(Cl)c2CN2Cc3ccccc3C(O)C2)no1 (stereo unspecified),66.7
6,CN(C)C(=O)N1C[C@@H](C(=O)NCc2ccco2)C[C@H]2OCC[C@H]21,0
7,Cc1ccc(OCC(=O)N2C[C@@H]3CN(C)CCO[C@@H]3C2)cc1,5.17
8,CCc1cc(C(C)Nc2nc(-c3cccnc3)nc3c2CNC3)on1 (stereo unspecified),17.1
9,CN(C)C(=O)N1C[C@@H]2CCCO[C@@H]2[C@H](N(C)Cc2ccco2)C1,11.4
10,COc1ccc(Oc2nccc3occc23)cc1CN1CCCC1,58.1
11,Cc1ccc(NS(=O)(=O)c2cnn(Cc3ccccc3)c2)c(C(=O)O)c1,23.9
12,O=C(c1ccc(F)cc1)N1C[C@H]2CCC[C@@]2(COCc2ccncc2)C1,18.6
13,CN(CCOc1ccccc1)C(=O)Nc1cccn(C)c1=O,112
14,Cc1cccc2c1nc(COCC(=O)O)n2-c1ccc(N)nc1,1.67
15,N#Cc1ccsc1N1CCC(Sc2ncc[nH]2)C1=O (stereo unspecified),20.4
